SMN2 splice up = increases expression of the SMN2 splice variant | HEK293 SMN2-luciferase splicing reporter, luminescence, 30-36 h | Potency, µM (highest dose often 46.1 µM), for inactives: top-dose activity change, positive = activation, usual class: activators | 210,000 compounds, 2.8% hits; also: % of control where 0% means no effect; nearly all actives have a fitted effect of over 55% in size
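HEK293 cells carry an SMN2 […]–luciferase reporter in which exon 7 inclusion puts luciferase in frame. Cells were plated 10-12 h before compound addition, then incubated 30-36 h at 37C. ONE-Glo luminescence was read; sodium butyrate at 4.5 mM final served as control.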
KinaseGlo FLuc = Kinase-Glo luciferase inhibition (counter-screen); Q27757; Kinase-Glo luciferase, ATP luminescence, 8 min; Potency, µM (top dose mostly 38.3 µM), for the others: top-dose activity change, negative = inhibition, actives largely listed as inhibitors; 200,000 compounds, 0.28% hits; AID 1379; also: % is scaled to controls: 0 for no effect and ±100 for the full control effect; nearly all actives have a fitted effect of over 60% in size
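Kinase-Glo luciferase light output from ATP and luciferin was measured with 10 uM ATP, within the enzyme's linear range. Buffer: 50 mM imidazole pH 7.2, 50 mM KCl, 7 mM MgCl2, 0.01% Tween 20, 0.05% BSA; luminescence read after 8 min at ambient temperature.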
ELG1 genotox = genotoxicity induction in ELG1-luciferase HEK293T cells; HEK293T ELG1-luciferase reporter, luminescence, 16 h; Potency, µM (top dose mostly 46 µM), without a hit: at the highest dose activity change, positive = activation, actives largely listed as activators; 330,000 compounds, 1.3% hits; also: % of control where 0% means no effect; nearly all actives have a fitted effect of over 60% in size
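Cells (2,000/well) expressing the ELG1-luciferase fusion are dosed by pin tool and kept 16 hr at 37 °C, 5% CO2. Signal comes from ONE-Glo luciferase reagent after 30 min at room temperature.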
Rab9 prom act = activators of Rab9 promoter; Huh7 Rab9 promoter-luciferase reporter, luminescence, 24 h; Potency, µM (highest dose often 9.22 µM), inactives show at the highest dose activation, negative = inhibition, actives largely listed as activators; 320,000 compounds, 2.8% hits; also: % of control where 0% means no effect; nearly all actives have a fitted effect of over 60% in size
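Luciferase signal after 10 min detection reagent at ambient indicates Rab9 promoter upregulation; stably transfected Huh7 cells were treated 24 h with compound in DMSO at 37 °C, 5% CO2.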
NPC1 prom act = NPC1 promoter activation; 320,000 compounds, 2.4% hits; Potency, µM (doses to about 9.22 µM), for inactives: at the highest dose activation, hits mostly activators; Huh7 NPC1 promoter luciferase reporter, 24 h; also: % of control where 0% means no effect; nearly all actives have a fitted effect of over 60% in size
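Quantitative HTS used a cell-based reporter: Huh7 cells stably bearing the NPC1 promoter upstream of luciferase were treated with compounds for 24 h, and promoter activation was read as luminescence.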
FLuc counter = firefly luciferase modulation, counter-screen for miR-21 project. AID 588342. Potency, µM (titrated, usually from 57.5 µM), for the others: at the top dose activity change, negative = inhibition, hits mostly inhibitors. 360,000 compounds, 6.9% hits. purified FLuc, Km substrates, luminescence inhibition. P08659;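 also: plate controls were vehicle for no effect and reference inhibitor for full effect; nearly all actives have a fitted effect of over 55% in size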
Target sequence (P08659 whole entry, looked up): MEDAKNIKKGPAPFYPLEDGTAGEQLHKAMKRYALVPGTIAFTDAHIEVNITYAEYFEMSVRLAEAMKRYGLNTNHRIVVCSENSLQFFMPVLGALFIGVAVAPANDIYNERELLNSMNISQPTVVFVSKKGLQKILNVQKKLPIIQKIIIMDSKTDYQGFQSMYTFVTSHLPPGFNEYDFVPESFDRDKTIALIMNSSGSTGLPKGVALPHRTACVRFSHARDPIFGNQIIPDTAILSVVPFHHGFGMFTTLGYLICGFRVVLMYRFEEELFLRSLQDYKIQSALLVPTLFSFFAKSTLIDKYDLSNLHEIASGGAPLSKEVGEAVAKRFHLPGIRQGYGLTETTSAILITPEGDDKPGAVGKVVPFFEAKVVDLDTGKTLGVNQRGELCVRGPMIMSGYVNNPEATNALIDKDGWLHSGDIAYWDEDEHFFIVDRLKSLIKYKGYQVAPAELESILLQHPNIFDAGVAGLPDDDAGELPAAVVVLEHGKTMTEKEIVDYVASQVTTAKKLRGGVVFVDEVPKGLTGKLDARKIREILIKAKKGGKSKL
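Purified P. pyralis luciferase, 10 nM final, with Km-level 10 uM D-luciferin and 10 uM ATP in 50 mM Tris acetate pH 7.5, 10 mM Mg acetate, 0.01% Tween-20, 0.05% BSA; 6-point qHTS titration about 60 µM downward; luminescence read.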
Starred values were filed as active, the others as inactive; ? = inconclusive; · = no result shown; [ ] = another dose, or the depositor's remark. The list is not random: actives were taken first. Their share in the collection is about 7.4%. Calls follow the shape of the dose curve; as a rule, active = well fitted curve in the direction sought with a large enough effect; inconclusive = small, poorly fitted or top-dose-only effect, or another doubt; inactive = no such curve, though single readings can be large; an effect the other way counts as inactive or inconclusive. Potency is read from the fitted curve at half-maximal effect.

SMILES	SMN2 splice up	KinaseGlo FLuc	ELG1 genotox	Rab9 prom act	NPC1 prom act	FLuc counter
Cc1cc(OCCN2CCOCC2)ccc1[N+](=O)[O-]	?	0.4%	?	?	?	?
CNc1nc(N/N=C/c2ccc([N+](=O)[O-])cc2)nc(Nc2ccccc2)n1	-30.1%	-0.8%	-3.5%	-3.5%	0.3%	?
Cc1nc(Nc2ccc(Cl)c(Cl)c2)sc1C(=O)Nc1ccccc1	-30.6%	-1.1%	-5.8%	-2.1%	0.4%	?
O=C(N/N=C/c1ccc(-c2cccc([N+](=O)[O-])c2)o1)c1ccccc1O	3.6%	1.0%	-12.6%	?	1.8%	10.7µM*
Cc1ccc(-c2csc(N3CCN(S(=O)(=O)c4ccc5c(c4)NC(=O)CO5)CC3)n2)cc1	·	·	-3.6%	2.5%	-3.3%	0.3%
COc1ccccc1C(=O)O/N=C(\N)c1ccccc1Cl	22.4µM*	0.9%	?	?	4.0%	?
COc1cccc(CNc2ccc3c(c2)ncn3C(C)C)c1OC	?	1.5%	14.1%	3.98µM*	3.98µM*	16.9µM*
Cc1nc(Nc2ccc(Cl)cc2Cl)sc1C(=O)Nc1ccccc1	-12.2%	2.2%	-1.4%	4.1%	-1.8%	16.9µM*
O=C(N/N=C/c1cc2c(cc1Br)OCO2)c1ccccn1	·	·	?	1.26µM*	2.51µM*	2.69µM*
CCOc1ccccc1N1CC(C(=O)Nc2cc(Cl)ccc2-n2cncn2)CC1=O (stereo not drawn)	·	·	0.8%	-1.6%	0.6%	5.1%
CC1CC(C)CN(CCCNC(=O)c2ccc3c(c2)ncn3C2CCCC2)C1 (stereo not drawn)	·	·	5.3%	-2.5%	-3.4%	3.9%
Clc1ccc(CONc2ncnc3nonc23)c(Cl)c1	?	0.1%	2.6%	3.55µM*	?	?
COc1cccc2c1C(=O)O/C2=C/c1ccc2c(c1)OCO2	?	?	?	?	?	0.107µM*
CN(C)c1ccc(CNC(=O)C2COc3ccccc3C2)cc1 (stereo not drawn)	·	·	·	·	·	-16.0%
O=C(O)c1ccc(N=NN2CCCCC2)cc1	26.0%	-12.7%	?	1.26µM*	?	10.7µM*
COC(=O)c1oc2nc(C)cc(C)c2c1N	17.5%	3.3%	4.2%	-1.7%	0.6%	1.4%[2.3 µM]
Cc1ccc(Cn2ncc(Cl)c(Cl)c2=O)cc1	?	1.4%	-16.1%	-6.7%	-13.6%	-0.3%
Cc1nc2sc(C(=O)Nc3ccccc3)c(N)c2c(C)c1[N+](=O)[O-]	?	0.3%	7.3µM*	4.47µM*	3.16µM*	?
Cc1ccc(C2=NNC(C(O)C(O)C(O)C(O)CO)S2)cc1 (stereo not drawn)	-28.7%	-0.3%	?	11.9%	2.5%	21.3µM*
CCOc1cccc2cc(C(=O)NC(C)c3ccccc3)c(=N)oc12 (stereo not drawn)	·	·	-1.8%	3.4%	-0.1%	1.0%
CC(C)(C)C(=O)c1cnc(Nc2ccccc2Cl)s1	12.6µM*	-17.8%	·	·	·	2.39µM*
CCOC(=O)c1c(NC(=O)CC)sc(C(=O)NC2CCCC2)c1C	·	·	7.1%	?	2.9%	-3.2%
Cc1nc(C)c(-c2csc(Nc3ccc(F)cc3)n2)s1	-18.8%	1.6%	23.1%	?	11.7%	?
COc1ccc(-c2ccc(C(=O)O)c(=O)[nH]2)cc1	?	0.1%	7.5%	23.9%	0.9%	-3.1%
CC(=O)NN1C(=O)/C(=C/c2ccc(C(C)C)cc2)SC1=S	-8.1%	-0.2%	1.7%	-1.7%	3.4%	21.3µM*
SMILES	SMN2 splice up	KinaseGlo FLuc	ELG1 genotox	Rab9 prom act	NPC1 prom act	FLuc counter
Cc1ccc2nc(SCC(=O)c3ccccc3)nc(=O)n2c1	·	·	?	?	2.51µM*	10.7µM*
COc1ccc(N(C(=O)c2ccccc2F)S(=O)(=O)c2ccc3c(c2)n(C)c(=O)n3C)cc1	5.0%	·	·	·	·	-1.9%
COCCNC(=O)c1csc(Nc2cccc3ccccc23)n1	·	·	-5.9%	-0.5%	-2.2%	-4.9%
COc1ccc(NC(=O)CSc2nnc(N)s2)cc1	13.7%	-1.4%	8.3%	14.2%	9.2%	-12.5%
CN(C)c1ccnc(-c2ccccc2C(F)(F)F)n1	-1.6%	-2.8%	·	·	·	·
CCc1ccccc1NC(=O)C1CCN(S(=O)(=O)c2ccc3c(c2)N(C(C)=O)CCO3)CC1	·	·	-1.7%	-1.3%	-0.8%	-0.4%
Cc1ccc(NC(=O)Cn2c(-c3ccc4c(c3)OCO4)cn(-c3ccccc3)c2=O)cc1	?	·	·	·	·	12µM*
CCCS(=O)(=O)c1nc(S(=O)(=O)c2ccc(C)cc2)c(N2CCN(CCO)CC2)s1	·	·	-1.5%	-3.1%	-2.7%	-0.7%
C=CCNC(=O)c1onc(CSc2ccc(Cl)cc2)c1C(=O)NCC=C	·	·	-3.4%	3.0%	-3.7%	-3.1%
Cc1nc2cc(NC(=O)c3ccc(Cl)cc3)ccc2n1C	·	·	1.03µM*	0.282µM*	0.282µM*	4.26µM*
Cc1ccc(C)c(NC(=O)c2cnc3n(c2=O)CCS3)c1	?	-4.8%	15.0%	4.47µM*	?	-18.1%
CCOc1ccc(NC(=O)c2cccc3c2C(=O)N(Cc2cccnc2)C3)cc1	17.9%	0.5%	?	5.1%	0.9%	8.49µM*
Cc1cc(C)nc(S/C=C/C(=O)c2ccccc2F)n1	·	·	?	-10.8%	-9.3%	1.51µM*
Cc1cc(C(=O)COC(=O)c2ccc(O)cc2)c(C)n1Cc1ccco1	22.4µM*	-4.2%	?	2.51µM*	3.55µM*	3.38µM*
O=C(CSc1n[nH]c(=O)n1Cc1ccccc1)Nc1ccc(N2CCOCC2)cc1	·	·	-7.8%	-5.5%	-2.5%	-2.6%
Cc1cccn2cc(CSc3ccccc3N)nc12	?	-4.6%	6.51µM*	2.51µM*	2.24µM*	6.01µM*
COc1ccc(NC(=O)Nc2nnc(-c3ccccc3F)s2)cc1	13.6%	-0.3%	1.1%	2.82µM*	?	-3.4%
CCOC(=O)N1CCc2c(sc3c2C(=O)NC(c2cc(OC)c(OC)c(OC)c2)N3)C1 (stereo not drawn)	-5.8%	·	·	·	·	?
O=C(/C=C/c1ccco1)Nc1ccccc1N1CCOCC1	1.9%	-1.7%	-0.8%	1.7%	-5.9%	-11.7%
CCOC(=O)c1cnc2cc3c(cn2c1=O)CCCC3	16.4%	-2.3%	28.4%	3.16µM*	?	23.9µM*
O=C(Cc1cccc2ccccc12)N/N=C1\CCCc2ccccc21	-44.9%	0.8%	-2.3%	-1.9%	-1.1%	8.0%
COc1ccc(N2CCN(C(CNC(=O)c3c(F)cccc3F)c3ccc4c(c3)OCO4)CC2)cc1 (stereo not drawn)	·	·	·	·	·	2.2%
O=C(O)c1ccc(/C=N/Nc2ccc(F)cc2F)cc1	1.78µM*	-28.6%	?	0.112µM*	0.316µM*	0.536µM*
CC(=O)Oc1ccc(C(=O)Nc2ccc3c(c2)OCCO3)cc1	·	·	?	1.58µM*	1µM*	10.7µM*
O=C(Nc1ccccc1Br)c1ccc2nccnc2c1	·	·	-0.1%	2µM*	3.16µM*	6.75µM*
Cc1cccc2nc(CSc3nnc4ccccn34)cn12	?	-5.1%	·	·	·	10.7µM*

Screening data: PubChem BioAssay, National Center for Advancing Translational Sciences (NCATS)
